# High-throughput results as filed in PubChem BioAssay.
# ssDAF-12 act: activates DAF-12 receptor from parasite S. stercoralis; HEK293 ssDAF-12/GRIP1 lit1-tk-luc reporter, luminescence; % of 3 µM dafachronic acid response; activation, % at 6.8 µM; 1% of 370,000 active; AID 652126;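 active = activation above the mean over all tested compounds plus 3 SD, cut at about 0.9% in these data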;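 note: 0% = DMSO-only wells and 100% = 3 µM delta7-dafachronic acid wells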
# hcDAF12 agonist: activates DAF-12 receptor from parasite H. contortus; 1.4% of 370,000 active; activation, % at 6.8 µM; HEK293 hcDAF-12 lit1-tk-luc reporter, luminescence; 0% DMSO, 100% Δ7-dafachronic acid;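 active = activation above the mean of all tested compounds plus 3 SD, cut at about 5.5% in these data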;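 note: 100% = response to 3 µM Δ7-dafachronic acid high control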
# DAX1 inh-1: inhibitors of DAX1 repression of SF-1 activated StAR promoter. HEK293T StAR-luciferase reporter, SF-1/DAX-1 repression relief. inhibition, % at 6.8 µM. 1.1% of 370,000 active. AID 652010;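 active = inhibition above the mean over all tested compounds plus 3 SD, cut at about 3.6% in these data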;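 note: 0% = DAX-1 cells with DMSO and 100% = cells lacking DAX-1 with DMSO; higher inhibition means more luminescence from relief of DAX-1 repression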
# hgDAF-12 ag: hgDAF-12 agonism, primary luciferase screen | HEK293 GAL4-hgDAF12 UAS-luciferase reporter, agonist luminescence; normalized to butyrate control | activation, % at 6.8 µM | 1.8% of 370,000 active | AID 687014;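 active = activation above a cutoff set at the mean of all screened compounds plus 3 SD, cut at about 10% in these data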;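 note: 0% = DMSO wells and 100% = sodium butyrate wells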
# DAX1 inh-2: inhibits human nuclear receptor DAX1. P51843. HEK293 Gal4-DAX1 luciferase reporter, luminescence. inhibition, % at 6.75 µM. 0.99% of 340,000 active. AID 504766;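 active = inhibition above the mean over all tested compounds plus 3 SD, cut at about 4.2% in these data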;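 note: 0% = DAX1-transfected cells with DMSO and 100% = empty-vector control cells with DMSO; inhibition shows as a rise in luminescence from relieved DAX1 repression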
# Target sequence (P51843 207-470 limits assumed): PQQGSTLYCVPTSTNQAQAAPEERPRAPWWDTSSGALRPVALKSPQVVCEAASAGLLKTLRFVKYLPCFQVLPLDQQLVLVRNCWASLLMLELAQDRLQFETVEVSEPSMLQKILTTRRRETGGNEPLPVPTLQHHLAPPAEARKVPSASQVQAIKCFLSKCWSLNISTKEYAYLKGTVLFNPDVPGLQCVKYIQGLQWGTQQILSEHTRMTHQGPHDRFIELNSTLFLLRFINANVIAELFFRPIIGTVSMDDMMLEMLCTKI
# * hit, by the source's call; nt = not tested or not shown. The list is not random: actives were taken first. Their share in the collection is about 4.1%.
SMILES,ssDAF-12 act,hcDAF12 agonist,DAX1 inh-1,hgDAF-12 ag,DAX1 inh-2
CC1=CC2C3C(=O)N(c4ccccc4)C(=O)C3C1C(=O)C2(O)C(C)C (configuration not stated),-1,1,-1,1,nt
COc1ccc(N=Nc2nc3cc(Br)c(Br)cc3n2C)c(OC)c1,1.6*,1,0,0,-1
COCCn1c(SCC(=O)N2CC(=O)Nc3ccccc32)nc2ccccc21,0,5.8*,0,3,2
Cc1ccc(S(=O)(=O)N(C)c2ccc(C(=O)Nc3ccccn3)cc2)cc1,-2,1,1,1,-2
COc1cc(OC)cc(C(=O)N=c2sc3ccccc3n2C)c1,0,2,2,11*,1
Cn1ccc2ccc(-c3ccc4c(c3)[C@]3(CCC[C@@H](OCc5ccccc5)[C@@H]3NC(=O)CCc3ccccc3)C(=O)N4Cc3ccccc3)cc21,-1,-2,0,-1,nt
COc1ccc(-c2nnn(Cc3ccccc3F)n2)cc1,0,2,0,12*,3
Cc1cccc(C(=O)Nc2cccc(OC(=O)c3cccc(C)c3)c2)c1,0,4,1,13*,2
COc1cccc(C(=O)NN=C2CCCC2)c1,1,3,4.5*,11*,2
CNC(=S)NNc1ccccc1[N+](=O)[O-],0,4,0,-4,0
O=C(Cc1ccc(F)cc1)Nc1nccs1,-1,0,0,1,0
COC(=O)c1cc(NC(=O)c2c(Cl)cnn2C)cc(C(=O)OC)c1,-1,-2,0,-1,-2
CN(C)/C=N/c1ncnc2c1cnn2-c1ccc(C(F)(F)F)cn1,0,4,1,11*,1
COc1ccc(C2CC(=O)C(c3ccc(Cl)c(Cl)c3)=CN2Cc2ccccc2)cc1 (configuration not stated),-1,-3,-1,4,nt
O=C(Nc1ccc(N2CCOCC2)cc1)c1ccc(Br)o1,0,4,3,12*,1
NNC(=O)C(=O)NCCCN1CCOCC1,-1,2,0,-3,5.7*
Cc1cccc(-c2nnc(NC(=O)c3cccs3)s2)c1,-1,-1,0,-1,4.3*
CCOC(=O)CC[C@@]1(C(=O)OCC)C[C@@H](CC(=O)NCc2cccs2)C(=O)N2CCCC=C21,-1,-2,0,-3,nt
O=C(CSc1ncnc2c1cnn2-c1ccccc1)NC1CCCC1,0,5.7*,1,2,1
CCOC(=O)CCC(=O)N1CCNC(=O)C1,-2,5.6*,0,0,2
Cc1cc(-c2nn3c(C)nnc3s2)ccc1NC(=O)C(C)(C)C,0,5,3,12*,1
Cc1ccsc1C(=O)N/N=C/C=C/c1ccccc1[N+](=O)[O-],-1,0,1,5,0
COc1ccccc1-c1nnc(SCC(=O)Nc2cccnc2Cl)n1C,0.9*,4,1,0,0
COCC(=O)N(C)[C@H]1C[C@H]2c3[nH]c4cccc(-c5cccc(F)c5)c4c3CCN2C(=O)[C@H]1[C@H](C)O,-1,2,0,-6,nt
CCCN1CCCCC(NC(=O)c2ccc(-c3ccccc3)cc2)C1=O (configuration not stated),-1,2,0,7,nt
SMILES,ssDAF-12 act,hcDAF12 agonist,DAX1 inh-1,hgDAF-12 ag,DAX1 inh-2
CC(C1=CCCCC1)c1cnn(C)c1 (configuration not stated),-2,-1,0,-4,nt
Cc1cccc(N2CC(=O)N(c3cccc(C)c3)CC2=O)c1,-1,0,-1,-2,0
S=C(NNC(=S)Nc1ccc(Cl)cc1)NNc1ccccc1,0,1,0,9,2
O=[N+]([O-])c1cccc(/C(=N/N=C/c2ccccc2Br)C23CN4CN(CN(C4)C2)C3)c1,-1,0,0,-1,0
Cc1nc2c(-c3ccc(Cl)cc3)cnn2c(N)c1-c1ccc(F)cc1,-3,-5,-1,-9,1
Cc1ccc(S(=O)(=O)NC[C@H]2CN(S(=O)(=O)c3ccc(C)cc3)[C@@H](Cc3ccccc3)CO2)cc1,-2,0,nt,-1,nt
Nc1c(-c2ccc(Cl)cc2)cnc2c(-c3ccc(F)cc3)cnn12,1,5,2,13*,5.0*
Cc1onc(-c2ccccc2)c1C(=O)NNC(=O)c1ccccc1,1.1*,3,0,0,0
O=C(Nc1cccc(-c2nc3ncccc3o2)c1)c1cc2ccccc2o1,-1,-2,-1,-1,-2
Oc1csc(Cc2nc(-c3ccc4ccccc4c3)cs2)n1,1.1*,6.3*,3,6,3
CN1C2=N[C@H](c3ccc(Br)cc3)CC(=O)N2/C(=C\c2ccccc2)[C@@H]1c1ccccc1,-2,-2,nt,0,nt
COc1ccc(Nc2nnc(SCC(=O)NC3CC3)s2)cc1,-1,0,0,-2,-1
O=C(OCC#CCSc1nnc(-c2cccc3ccccc23)o1)c1ccc(Cl)c(C(F)(F)F)c1,-2,0,nt,-1,nt
COc1ccccc1CCC[C@@H](CCS(=O)(=O)C(C)C)CC1CCCCC1,2.2*,-1,-1,-1,nt
CSc1ccc(/C=C/C(=O)c2c(O)cc(C)oc2=O)cc1,0,4,1,7,6.6*
COc1ccc(C2C(C(=O)Nc3c(C)cccc3C)CCC(=O)N2c2ccc(OC)cc2)cc1 (configuration not stated),-1,0,-1,-2,nt
CCCCNC(=O)Nc1nnc(-c2ccc(OCC)cc2)o1,-1,1,0,1,5.5*
Cc1ncsc1C(=O)Nc1nc2c(s1)CCCC2,0,3,3,13*,2
O=C(Cn1cnc2ccccc2c1=O)c1ccccc1,-1,1,1,3,1
C=CCNC(=S)NNc1nc2c(c(=O)[nH]1)C1(CCCCC1)Cc1ccccc1-2,-1,-1,1,2,4.4*
S=c1[nH]nc(-c2cc(-c3ccccc3)n[nH]2)n1/N=C/c1ccccc1,-1,-1,1,4,7.3*
CSCCC(N=C(NS(=O)(=O)c1ccc(C)cc1)c1ccccc1)C(=O)O (configuration not stated),-2,2,0,4,4.3*
CSc1ccccc1NC(=O)c1cc(-c2ccc3c(c2)OCO3)on1,0,1,0,4,1
